Measured values taken from PubChem BioAssay (NCI).
About 79,000 compounds went through this panel and 15% of them were active in at least one assay; those are over-represented in the sample as a whole. Calls of active or inactive are those of the source. Rule as the data show it: active = growth inhibition above about 70%; inactive = the rest.

Tests used:
[1] = NCI Yeast Anticancer Drug Screen. Data for the rad50 strain (AID 155);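 also: 0% = growth of vehicle-only cultures of the same strain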; settings: S. cerevisiae rad50 strain growth inhibition, hits give high values
In short: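 Vehicle-treated cultures provide the reference for the growth inhibition reported for compound-exposed, repair-deficient yeast.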

[2] = NCI Yeast Anticancer Drug Screen. Data for the mec2-1 strain (AID 157); settings: S. cerevisiae mec2-1 strain, hits give high values
In short: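 Mutant yeast (mec2-1) grown with compound; growth inhibition relative to vehicle control reported.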

[3] = NCI Yeast Anticancer Drug Screen. Data for the sgs1 mgt1 strain (AID 161);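 also: 0% = growth of cultures given vehicle only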; settings: S. cerevisiae sgs1 mgt1 strain, hits give high values
In short: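 Yeast cells carrying a defined DNA-repair defect were exposed to test compounds. Growth inhibition was measured relative to vehicle-treated controls.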

[4] = NCI Yeast Anticancer Drug Screen. Data for the cln2 rad14 strain (AID 165);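 also: 0% = growth equal to vehicle treated cultures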; settings: S. cerevisiae cln2 rad14 strain, hits give high values
In short: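 Readout is yeast growth inhibition versus vehicle-treated controls, using a strain with cln2 and rad14 alterations exposed to compound.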

[5] = NCI Yeast Anticancer Drug Screen. Data for the bub3 strain (AID 167); settings: S. cerevisiae bub3 mutant strain, hits give high values
In short: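 Mutant yeast screening strain plus compound; vehicle-treated cultures serve as the 0% inhibition reference.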

[6] = NCI Yeast Anticancer Drug Screen. Data for the mlh1 rad18 strain (AID 175); settings: S. cerevisiae mlh1 rad18 strain growth inhibition, hits give high values
In short: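 Genetically defined yeast (DNA repair-deficient) exposed to compounds; growth inhibition determined relative to vehicle.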

[7] = at 5.0 µM (retest, dose inferred, filed as 0.5)
[8] = at 50.0 µM (retest, dose inferred, filed as 5.0)

Measured: growth inhibition

[Cl][Pt+2][Cl].[NH-]C1CCCC2CCC[N-]C12 (configuration not stated)
inactive: [1]; [7] 34% | [1]; at 50.0 µM 20.6% | [2]; [7] 24% | [2]; at 50.0 µM 60.4% | [3]; [7] 55% | [3]; at 50.0 µM 57.8% | [4]; [7] 50% | [4]; at 50.0 µM 34% | [5]; [7] 52% | [5]; at 50.0 µM 38.5% | [6]; [7] 18%
active: [1]; [8] 97% | [2]; [8] 77% | [3]; [8] 98% | [4]; [8] 86% | [5]; [8] 84% | [6]; [8] 97% | [6]; at 50.0 µM 76.1%

CC(=O)OC1CCC2(C)C3CCC4(C)C(OC(=O)c5ccccc5)CCC4C3CC(Br)C2(O)C1 (configuration not stated)
inactive: [1]; [7] 35% | [1]; [8] 56% | [2]; [7] 27% | [2]; [8] 39% | [3]; [7] 44% | [3]; [8] 64% | [4]; [7] 40% | [4]; [8] 44% | [5]; [7] 45% | [5]; [8] 56% | [6]; [7] 42% | [6]; [8] 56%
active: [1]; at 50.0 µM 87.1% | [2]; at 50.0 µM 87.9% | [3]; at 50.0 µM 89.5% | [4]; at 50.0 µM 90.8% | [5]; at 50.0 µM 86.8% | [6]; at 50.0 µM 85.7%

CC[CH2][Sn]([CH2]CC)([CH2]CC)[CH2]CCBr
active: [1]; [7] 98% | [1]; [8] 99% | [1]; at 50.0 µM 99.5% | [2]; [7] 99% | [2]; [8] 100% | [2]; at 50.0 µM 99.7% | [3]; [7] 99% | [3]; [8] 100% | [3]; at 50.0 µM 99.6% | [4]; [7] 99% | [4]; [8] 98% | [4]; at 50.0 µM 99.3% | [5]; [7] 99% | [5]; [8] 99% | [5]; at 50.0 µM 99.7% | [6]; [7] 99% | [6]; [8] 99% | [6]; at 50.0 µM 99.5%

N#C[S-].[Nd+3].c1ccc(-c2ccccn2)nc1.c1ccc(-c2ccccn2)nc1.c1ccc(-c2ccccn2)nc1
active: [1]; [8] 99% | [1]; at 50.0 µM 91.2% | [2]; [8] 99% | [2]; at 50.0 µM 94.1% | [3]; [8] 99% | [3]; at 50.0 µM 93.5% | [4]; [8] 96% | [4]; at 50.0 µM 92.5% | [5]; [8] 100% | [5]; at 50.0 µM 93% | [6]; [8] 99% | [6]; at 50.0 µM 92%
inactive: [1]; [7] 62% | [2]; [7] 40% | [3]; [7] 44% | [4]; [7] 33% | [5]; [7] 62% | [6]; [7] 51%

CC[C@](C)(O)C(=O)O[C@H]1C(=O)O[C@@H]2C[C@H]3C(C)=CC(=O)[C@@H](O)[C@]3(C)[C@H]3[C@@]4(O)OC[C@]32[C@@H]1[C@@H](C)[C@H]4O
inactive: [1]; [7] 17% | [1]; at 50.0 µM 68% | [2]; [7] 21% | [2]; at 50.0 µM 46.6% | [3]; [7] 14% | [3]; at 50.0 µM 61.8% | [4]; [7] 33% | [5]; [7] 6% | [6]; [7] 9%
active: [1]; [8] 94% | [2]; [8] 90% | [3]; [8] 91% | [4]; [8] 97% | [4]; at 50.0 µM 71.6% | [5]; [8] 97% | [5]; at 50.0 µM 70.3% | [6]; [8] 94% | [6]; at 50.0 µM 74.3%

CC[C@@]1(O)C[C@H](OC2CC(N)C(O)C(C)O2)c2c(O)c3c(c(O)c2[C@H]1C(=O)OC)C(=O)c1cccc(O)c1C3=O (some centres not stated)
inactive: [1]; [7] 63% | [2]; [7] 27% | [3]; [7] 48% | [4]; [7] 39% | [4]; at 50.0 µM 67.3% | [5]; [7] 52% | [6]; [7] 50%
active: [1]; [8] 99% | [1]; at 50.0 µM 78.1% | [2]; [8] 99% | [2]; at 50.0 µM 87.5% | [3]; [8] 99% | [3]; at 50.0 µM 80.2% | [4]; [8] 99% | [5]; [8] 99% | [5]; at 50.0 µM 76.7% | [6]; [8] 98% | [6]; at 50.0 µM 80.2%

[Cl][Sn]1([c]2ccccc2)[O]CCNCC[O]1
inactive: [1]; [7] 22% | [2]; [7] 9% | [3]; [7] 12% | [4]; [7] 6% | [5]; [7] 9% | [6]; [7] 19%
active: [1]; [8] 97% | [1]; at 50.0 µM 88.1% | [2]; [8] 99% | [2]; at 50.0 µM 91.2% | [3]; [8] 99% | [3]; at 50.0 µM 90.8% | [4]; [8] 97% | [4]; at 50.0 µM 91.8% | [5]; [8] 98% | [5]; at 50.0 µM 90% | [6]; [8] 97% | [6]; at 50.0 µM 91.8%

C[C@]12CC[C@H]3[C@@H](C[C@@H](F)C4=CC(=O)CC[C@@]43C)[C@@H]1CC[C@@H]2O
active: [3]; [8] 93% | [5]; [8] 80% | [6]; [8] 86%
inactive: [1]; [7] 7% | [1]; [8] 46% | [1]; at 50.0 µM 56.2% | [2]; [7] 3% | [2]; [8] 58% | [2]; at 50.0 µM 7.4% | [3]; [7] 4% | [3]; at 50.0 µM 56% | [4]; [7] -2% | [4]; [8] 30% | [4]; at 50.0 µM 6.75% | [5]; [7] 0% | [5]; at 50.0 µM 34% | [6]; [7] 15% | [6]; at 50.0 µM 30.1%

CC12CCC3C(CCC4CC(N5CCCCC5)=CCC43C)C1CCC2O (configuration not stated)
active: [1]; [8] 98% | [2]; [8] 97% | [2]; at 50.0 µM 89.4% | [3]; [8] 99% | [4]; [8] 98% | [4]; at 50.0 µM 73% | [5]; [8] 98% | [5]; at 50.0 µM 84.5% | [6]; [8] 98% | [6]; at 50.0 µM 98.5%
inactive: [1]; [7] -3% | [1]; at 50.0 µM 48.5% | [2]; [7] -12% | [3]; [7] 5% | [3]; at 50.0 µM 47.1% | [4]; [7] 5% | [5]; [7] -8% | [6]; [7] -3%
